The campaign covered roughly 48,000 compounds. About 13,000 (27%) showed an effect of 50% or more. The list shows a part of the results.
What follows are compounds tested on Wolbachia pipientis (assay: Anti-Wolbachia Cell-Based Screen). Conditions: 5 µM.
Type: functional
Set-up: scale not given: in the data most compounds retested in dose-response had high values

| Compound | Percent Effect [%] |
| --- | --- |
| COc1ccc2[nH]cc(CCNC(=O)C3CCCN(C(C)=O)C3)c2c1 (stereo not given) | 94.67 |
| CN(C)C(=O)c1cc(NC(=O)N2CCCC(C(F)(F)F)C2)ccn1 (stereo not given) | -9.482 |
| O=C(c1cc2c(s1)CCC2)N1CCC(c2ccncc2)CC1 | 202.7 |
| COc1cccc(-c2nc(CNCCc3cccnc3)cs2)c1 | 20 |
| CN(CC1CCN(CCO)CC1)CC(O)c1ccc(F)c(F)c1 (stereo not given) | 6.752 |
| O=C(C1=CCCC1)N1C[C@H](OCc2cccnc2)[C@H]2OCCC[C@H]21 | -3.807 |
| CN(C)C[C@H]1OC[C@@H]2CN(C(=O)NCc3cccc(F)c3)CC[C@@H]21.O=C(O)C(F)(F)F | -10.24 |
| CC1=N[C@@]2(CC[C@@H]3CN(S(=O)(=O)CC(C)C)C[C@@H]32)C(=O)N1CC1CC1 | 5.74 |
| CCCOc1ccc(C(=O)N[C@@H]2CCNC[C@H]2O)cc1Cl | 4.821 |
| COCC(=O)N1CCC(c2nc3ccc(N4CCCC4)cn3n2)CC1.O=C(O)C(F)(F)F | -11.72 |
| Clc1cccc(OCCCN2CCOC(Cn3cncn3)C2)c1 (stereo not given) | 125.7 |
| Cc1ccc(CC(=O)NCC(O)c2cc(Cl)cc(Cl)c2)cn1 (stereo not given) | 3.357 |
| CC(=O)Nn1c(C)cc(CN2CCCN(Cc3ccncc3)CC2)c1C | 19.43 |
| OC(CN(Cc1ccccc1)Cc1cscn1)c1ccco1 (stereo not given) | 18.92 |
| CCS(=O)(=O)N1CCc2ccc(NC(=O)NC(C)(C)C)cc21 | 107.2 |
| CN(C)C(=O)CC1CC2(CCN(C(=O)N(C)C)CC2)Oc2ccccc21 (stereo not given) | -10.67 |
| Cc1cc(C)c(CNC(=O)N2CCC(N3CCCC3)CC2)c(=O)[nH]1 | 3.168 |
| CCCc1nc(C(=O)N(C)Cc2cnn(-c3cccc(OC)c3)c2)cs1 | -14.16 |
| Cc1nc2ccccc2nc1CN1CCCC1Cn1cccn1 (stereo not given) | 15.41 |
| Fc1cnc(N2CCOCC3(CCCN(c4nncs4)C3)C2)nc1 (stereo not given) | -12.3 |
| CN(C(=O)CCC(F)(F)F)c1cccc2ncccc12 | 2.571 |
| COCC(=O)N1CCCCC1c1nc(N(C)C)ncc1-c1cc(C)no1 (stereo not given) | 90.99 |
| CC(C)NC(=O)CNC(C)COc1ccccc1 (stereo not given) | 2.359 |
| Cc1nc2c(c(NC3CC3)n1)CCN(C(=O)C1(C#N)CC1)CC2 | -9.329 |
| CCN(C)C(=O)c1cccc(S(=O)(=O)NCCc2csc(N)n2)c1 | -2.209 |

| Compound | Percent Effect [%] |
| --- | --- |
| Cc1ccc(CN2C[C@@H]3[C@@H](C(=O)NCC4CC4)CCS(=O)(=O)[C@@H]3C2)cc1.O=C(O)C(F)(F)F | 110.7 |
| CCc1ccccc1NC(=O)c1cccc(N(C)S(C)(=O)=O)c1C | 92 |
| CN(Cc1ccncn1)C(=O)CCc1[nH]nc2c1CCCC2 | 105.8 |
| CCc1sc(C(=O)Nc2cnn(CCN(C)C)c2)cc1C | 11.53 |
| CCn1ccc(NC(=O)CN2C(=O)C(C)(C)c3ccccc32)n1 | 112.9 |
| O=C(O)C(F)(F)F.O=C(O)c1c(NC2CCC2)ncc2c1CCN(C1CCOC1)C2 (stereo not given) | -12.61 |
| Cc1ncsc1C(=O)N1CCc2[nH]nc(-c3ccc4c(c3)OCO4)c2C1 | -9.39 |
| Cc1[nH]ncc1CCCNC(=O)N1CCC(CC(N)=O)CC1 | -1.64 |
| Cc1oc(CN(C)C(=O)c2ccc(C(F)(F)F)cc2)cc1C(=O)O | -14.62 |
| COCCN1CCc2ccccc2NCCC1=O | 80.29 |
| O=C(O)C(F)(F)F.O=C(c1cocn1)N1C[C@@H]2CN(CC3CC3)CCO[C@@H]2C1 | 1.689 |
| COc1cc(N2C[C@H]3CN(CC(=O)N(C)C)C(=O)[C@H]3C2)ncn1 | -6.391 |
| CC(C)CN(CC(O)c1ccccc1)C(=O)NC(C)C (stereo not given) | 126.3 |
| CN(Cc1ccccc1F)C(=O)COC(=O)c1cc(Cl)c[nH]1 | 87.09 |
| Oc1ccc2oc3c(c2c1CN1CCOCC1)CCCC3 | 6.402 |
| Cc1cc(C)n(CC2CCCN2C(=O)c2cccc3[nH]ncc23)n1 (stereo not given) | -3.123 |
| CC(=O)c1ccc(-c2cnn(CC(=O)Nc3ccnn3C)c2)nc1 | -6.817 |
| c1csc(N2CCCN(Cc3noc(C4CC4)n3)CC2)n1 | 107.3 |
| Cl.NCCC(=O)Nc1ccc(-c2ccccc2)cc1 | 116.3 |
| COc1ccc(C2=CCN(C(=O)CN(C)CC(C)C#N)CC2)cc1 (stereo not given) | -3.041 |
| Cn1cc(C(=O)CC2CCCN2C(=O)c2n[nH]c3ccccc23)cn1 (stereo not given) | -3.127 |
| O=C(c1ccc(=O)[nH]c1)N1CCCC2(C=Cc3ccccc3O2)CC1 (stereo not given) | -7.084 |
| CCn1c(CC2CCN(C(=O)C3CCOC3)CC2)nn(C)c1=O (stereo not given) | 3.513 |
| CC(C)[C@@H]1CN(C(=O)CN(C)Cc2ccc(F)cc2)C[C@H]1C(=O)O | -17.02 |
| COc1ccccc1[C@@H]1CN(CC(=O)N2CCCCC2)C[C@H]1C(=O)O | -14.69 |

| Compound | Percent Effect [%] |
| --- | --- |
| c1cnc(-c2nc(CN3CCC(c4ccn[nH]4)CC3)cs2)nc1 | -2.472 |
| O=C(Nc1cnc(Oc2ccccc2F)nc1)C1CC1 | -9.559 |
| CCCc1nnc(NC(C)c2ccc(F)cc2)o1 (stereo not given) | -29.12 |
| O=C(O)C(F)(F)F.O=C(O)C(F)(F)F.c1csc(CN2CCC3(COCCN(CC4CC4)C3)C2)n1 (stereo not given) | 26.97 |
| CCN(CC)Cc1cc(=O)n2c(n1)CN(C(=O)c1ccc[nH]1)CCC2 | 89.92 |
| OC1(c2cn(C3CCN(C4CCSC4)CC3)nn2)CCCC1 (stereo not given) | -22.68 |
| O=C(O)C(c1ccc(O)cc1)N1CCC(N2CCSCC2)CC1 (stereo not given) | 107.3 |
| CCNc1cc2c(nn1)CCN(C(=O)c1ccc(CNC(C)=O)o1)C2 | -5.342 |
| CN(CC(=O)N1CCN(c2ncccn2)CC1)c1ccc(Cl)cn1 | -31.13 |
| CC(C(=O)NCC(C)(C)c1ccc2c(c1)OCO2)n1ccnc1 (stereo not given) | 97.89 |
| CCn1ncc2c1C(COC)N(C(=O)c1cscn1)CC2.O=C(O)C(F)(F)F (stereo not given) | 99.84 |
| CC(C)Cc1nnc(SCC(=O)O)n1-c1ccc(F)cc1F | 1.309 |
| CN(Cc1cccc(F)c1)C(=O)CN1CCCCC1Cn1cncn1 (stereo not given) | -4.656 |
| O=C(O)C(F)(F)F.c1ncn(Cc2cn3c(n2)CN(CC2CCCC2)CC3)n1 | -2.888 |
| COC(=O)C(O)C1CCN(CCc2ccccn2)CC1 (stereo not given) | -11.11 |
| Cc1nc(CN2CCC(CNC(=O)NCCC3CCC3)CC2)oc1C | -2e-14 |
| O=C(c1ncn2c1CNS(=O)(=O)c1ccccc1-2)N1CC=CC1 | -15.18 |
| O=C(Nc1ccc(CCN2CCSCC2)cc1)NC1CC1 | -3.133 |
| CCc1nnc2ccc(NCC3(O)CCOCC3)nn12 | -3.397 |
| NCCN1CCC(c2nnc(Cn3ccnc3)n2C2CC2)CC1 | 3.949 |
| Cc1ccccc1-c1noc(CN2CCC(N3CCNC3=O)CC2)n1 | 89.22 |
| Cc1ccc(S(N)(=O)=O)cc1C(=O)NC1CCN(C2CC2)CC1 | 102.7 |
| COCCN(Cc1ccccc1)Cc1nc(-c2ccsc2)no1 | 2.788 |
| CC(C)(O)CCc1cccc(C(=O)N[C@H](C(N)=O)c2ccccc2)c1 | -7.223 |
| CN(C)C(=O)N1CC[C@H]2[C@H]1CCN2c1nncs1.O=C(O)C(F)(F)F | -1.539 |

| Compound | Percent Effect [%] |
| --- | --- |
| CN1CCN(C(=O)c2cc[nH]c(=O)c2)Cc2ccccc21 | 113.6 |
| CN(C)C(=O)c1ccc(CNC(=O)NCCN(C)C2CCCC2)cc1 | 0.2327 |
| CCN(CC)C(=O)[C@@H]1C[C@@H](N)CN1C(=O)c1cc2c([nH]c1=O)CCC2 | -5.971 |
| Fc1ccc(C(CNc2ccncn2)N2CCCC2)cc1 (stereo not given) | 85.77 |
| CCOCc1ccccc1CNc1ccc2nncn2n1 | -4.273 |
| O=C(O)C1(Oc2ccccc2)CCN(c2ccncc2)CC1 | -10.06 |
| CN(Cc1nccn1CC(F)(F)F)C(=O)c1cccc(N(C)C)c1 | 107.5 |
| Cc1cccc(-c2nccnc2C2CCCN(C)C2)c1C (stereo not given) | 89.85 |
| Cc1nc(C)c(C(=O)N2Cc3ccccc3OCC2Cn2ccnc2)s1 (stereo not given) | 70.21 |
| Cn1ccc(C(=O)NC2CCC23CCN(CC2CCOCC2)CC3)c1.O=C(O)C(F)(F)F (stereo not given) | 102.1 |
| CCNc1ncc(C(=O)NC2CCSC2)cn1 (stereo not given) | 5.956 |
| CCn1ncc2c1C(COC)CN(Cc1cccnc1)C2.O=C(O)C(F)(F)F.O=C(O)C(F)(F)F.O=C(O)C(F)(F)F (stereo not given) | 103 |
| O=C(CCN1CCCN(c2nccs2)CC1)Nc1ccccc1 | 4.493 |
| COc1ccnc(N2CCN(Cc3ncc(-c4ccccc4)o3)CC2)n1 | -5.442 |
| CN(C)S(=O)(=O)N1C[C@H]2CCC[C@@]2(COCC2CCOCC2)C1 | -9.423 |
| Cc1cc(OCC(=O)NC(C)c2ccc(N3CCOCC3)cc2)no1 (stereo not given) | -0.3596 |
| CC1CCN(CCCNS(=O)(=O)c2cc(F)cc(F)c2)CC1.Cl | -12.88 |
| Cn1c(SCC(O)COCc2ccccc2Cl)nnc1C1CC1 (stereo not given) | -19.68 |
| CCC(C)(C)C1CCCN1C(=O)c1coc(S(=O)(=O)NC)c1 (stereo not given) | 25.9 |
| CCc1nc(CN(C)C2CCN(CCOc3ccccc3)C2)no1 (stereo not given) | 109.8 |
| CNC(=O)c1c(C)cccc1NCC(=O)Nc1cc(C)nn1C | -2.295 |
| CCOCC(=O)NCC1(NC(C)c2ccccc2)CCOCC1 (stereo not given) | -5.882 |
| CCCN1CCC(N(C)C(=O)c2cc(C)nc3cc(F)ccc23)CC1 | 11.04 |
| Cc1cc(C(=O)N2CCc3ncc(CN4CCCCC4)n3CC2)no1 | -1.928 |
| COc1cc(N2CCC3(CC2)CC(N2CCN(C)CC2)CO3)ncn1.O=C(O)C(F)(F)F.O=C(O)C(F)(F)F (stereo not given) | -26.84 |

Reference: ChEMBL document CHEMBL3988442, “University of Dundee, Small-Polar-MMV Screening Library” (2021)
